Only some compounds are listed: those with a hit (about 3.8% of all), similar ones and a draw of the others.
KAT2A inh = GCN5L2 (KAT2A) acetyltransferase inhibition; 0.21% of 390,000 active; GCN5L2 HAT assay, ThioGlo1 CoA-SH fluorescence; Potency, µM (highest dose often 58.9 µM), without a hit: at the top dose activity change, negative = inhibition, usual class: inhibitors; Q92830
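GCN5L2 (20nM final) in 50mM HEPES, 0.1mM EDTA pH 7.5, 0.01% Tween-20 was preincubated 15 min at room temperature with compound, then given ThioGlo1 (50uM), H3(1-25) peptide (75uM) and acetyl-CoA (70uM); CoA-thiol fluorescence (Ex340/Em540) was read at 0 and 20 min.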
rTrxR1 inhibitor = rat TrxR1 inhibition. Potency, µM (titrated, usually from 114 µM), inactives show top-dose activity change, negative = inhibition, hits mostly inhibitors. O89049. recombinant rTrxR1, NADPH fluorescence consumption, selenite substrate. 1% of 390,000 active; also: nearly all actives have a fitted effect of over 65% in size
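Rat TrxR1 (90 nM in the dispensed reagent) was pre-reduced with 400 uM NADPH for 5 min at room temperature, then incubated with compound for 15 min. After 400 uM selenite was added, NADPH fluorescence (Ex 340/Em 450 nm) was followed for 8 min.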
GLS inh = blocks human kidney-isoform glutaminase activity; O94925; GLS enzymatic activity, qHTS titration; Potency, µM (highest dose often 45.5 µM), inactives show at the top dose activity change, negative = inhibition, most hits filed as inhibitors; 0.21% of 410,000 active; AID 624170
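hKGA; 45 mM KH2PO4 pH 8.2 + 0.02% Tween-20; cpd via pin tool; 1 mM Gln soln; GluOx/HRP/Amplex Red; RT 30 min; fluor. t0 & final.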
VDR inhibitor = blocks the human vitamin D receptor. AID 504847. Potency, µM, without a hit: max response, negative = inhibition, most hits filed as inhibitors. P11473. 0.93% of 400,000 active. VDR-SRC2-3 peptide fluorescence polarization, 2 h
Target sequence (P11473 whole entry, looked up): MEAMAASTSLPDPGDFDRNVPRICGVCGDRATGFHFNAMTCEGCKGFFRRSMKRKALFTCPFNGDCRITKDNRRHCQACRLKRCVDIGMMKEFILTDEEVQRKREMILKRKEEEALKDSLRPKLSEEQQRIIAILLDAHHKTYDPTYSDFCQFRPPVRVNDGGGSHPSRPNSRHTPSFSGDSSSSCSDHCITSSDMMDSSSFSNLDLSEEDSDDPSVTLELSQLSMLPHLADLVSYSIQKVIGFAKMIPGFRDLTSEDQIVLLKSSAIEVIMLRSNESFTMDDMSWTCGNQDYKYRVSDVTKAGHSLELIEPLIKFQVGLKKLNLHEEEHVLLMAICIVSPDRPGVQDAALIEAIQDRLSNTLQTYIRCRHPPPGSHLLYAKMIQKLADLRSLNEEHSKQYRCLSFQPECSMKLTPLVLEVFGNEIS
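Compounds are added to VDR with labelled SRC2-3 coactivator peptide and held 2 h at room temperature. Inhibition of the VDR–peptide interaction is then read as a change in fluorescence polarization.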
TrxR1 substrate = substrates of rat thioredoxin reductase 1; O89049; purified TrxR1 substrate turnover, NADPH consumption readout; Potency, µM (titrated, usually from 114 µM), inactives show top-dose activity change, negative = substrate turnover; 0.01% of 390,000 active; AID 588456; also: nearly all actives have a fitted effect of over 50% in size
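Rat TrxR1, dispensed at 90 nM, was prereduced with 400 uM NADPH (final) for 5 min at ~22 deg C, then incubated with compound 15 min before 400 uM selenite. A first-read NADPH fluorescence drop versus no-compound background flagged substrates.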
Sfp inh = inhibitors of Bacillus subtilis Sfp phosphopantetheinyl transferase; 3.5% of 310,000 active; Biochemical Sfp PPTase activity, qHTS; Potency, µM, for inactives: largest response in the series, negative = inhibition, actives largely listed as inhibitors; AID 1490;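 also: the enzyme is Sfp with the accession as filed and its product quenches rhodamine fluorescence; 0% = enzyme reaction without inhibitor and -100% = no enzyme wells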
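Fluorescence-quenching assay: 15 nM Sfp-PPTase preincubated 15 min at room temperature with compound, then 5 uM rhodamine-CoA and 12.5 uM BHQ-2-labelled YbbR peptide added. Fluorescence (ex 525/em 598 nm) read at start and after 30 min; difference gives rate.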
* = called active by the depositor; u = inconclusive; x = not tested or not shown; ! = not confirmed by another sample; [ ] = another dose, or the depositor's remark. Calls follow the shape of the dose curve; as a rule, active = well fitted curve in the direction sought with a large enough effect; inconclusive = small, poorly fitted or top-dose-only effect, or another doubt; inactive = no such curve, though single readings can be large; an effect the other way counts as inactive or inconclusive. Unless noted, % is scaled to controls: 0 for no effect and ±100 for the full control effect; potency is read from the fitted curve at half-maximal effect.

SMILES	KAT2A inh	rTrxR1 inhibitor	GLS inh	VDR inhibitor	TrxR1 substrate	Sfp inh
CCCCCCCCCCCCCCCC[n+]1ccccc1	10%	16%	u	-5%	11%	50µM*!
S=c1[nH]c2cc(Br)cnc2[nH]1	u	u	-10%	-6%	5%[57.1 µM]	22µM*
CCN(CC)c1ccc(CC2C(=O)N(C)C(=O)N(C)C2=O)cc1	3%	32µM*	15%	-14%	-5%	u
Cc1nn(Cc2ccccc2)c(C)c1C=C1C(=O)NC(=O)NC1=O	-6%	35µM*	-1%	-26%	-12%	-28%
CCCCn1c(O)c(C(CC)=NCc2cc(OC)cc(OC)c2)c(=O)[nH]c1=O	33%	11%	-8%	-1%	1%	-11%
Cc1ccc(N2C(=O)NC(=O)/C(=C\c3ccc(N4CCOCC4)cc3)C2=O)cc1	0%	u	6%	u	-5%	18µM*
Cc1cc(C)n(-c2ccc(NN=C(C#N)C#N)cc2)n1	-16%	u	13%	28µM*	-11%	u
CCc1ccc(N2C(=O)NC(=O)/C(=C/c3cccn3CCOc3ccc(C)cc3)C2=O)cc1	28%	-20%	3%	17%	-5%	0%
O=C1Nc2ccccc2C2(CCN(CCc3ccc(C(F)(F)F)cc3)CC2)O1	32%	x	x	2%	x	-13%
c1ccc([Se]c2c(-c3ccccc3)[se]c3ccccc23)cc1	-12%	x	x	63µM*	x	1%
O=C1c2ccccc2C(=O)c2ccccc21	3%	x	0%	5%	x	22%
CCCCC1(C2CCCC2)Cc2cc(OCCCC(=O)O)c(Cl)c(Cl)c2C1=O (configuration not stated)	u	x	x	40µM*	x	-20%
Cc1ccc(/C=C2\C(=O)NC(=O)N(CC3CCCO3)C2=O)s1 (configuration not stated)	-3%	40µM*	-16%	u	-9%	u
COC(/C(C)=C/C=C/C(C)=C/c1coc(C)n1)C(C)C1CC(O)C2(C)OC2C=CC(C)C2CC(CC(=O)O2)CC2OC2C(=O)O1 (configuration not stated)	x	10µM*	4%	-20%	1%	x
Cc1ccc(CCNC(=O)C2CCCN(Cc3nc(-c4cccc(Cl)c4)oc3C)C2)cc1 (configuration not stated)	4%	u	-12%	89µM*	-3%	x
O=C(Cc1ccccc1)OCn1nnc2ccccc2c1=O	-2%	13%	-5%	-4%	7%	19%
CCCCCCNc1nc(OC)nc(N2CC3CC(C2)c2cccc(=O)n2C3)n1 (configuration not stated)	5%	9%	3%	2%	2%	8%
CC12CN3CC(C)(CN(C1)C3c1ccncc1)C2=O (configuration not stated)	-5%	2%	5%	-11%	4%	-16%
COC(=O)C1=C(c2ccc(F)cc2F)C[C@@H]2CC[C@H]1N2C(=O)N1CCC(O)CC1	-8%	17%	4%	-2%	7%[57.1 µM]	x
O=C1NC(=O)N(Cc2ccco2)C(=O)/C1=C\c1cccn1CCOc1ccc(Cl)cc1	24%	22µM*	2%	-27%	2%	45µM*
COC(=O)Cn1cc(/C=C2\C(=O)NC(=O)N(c3ccc(OC)cc3)C2=O)c2ccccc21	-3%	-16%[57.1 µM]	-43%	-9%	27%[57.1 µM]	-23%
CCCCn1c(NC(=O)c2ccco2)c(C(=O)OCC)c2nc3ccccc3nc21	-11%	u	-8%	-72%	69%	50µM*
c1ccc2c(c1)-c1cccc3cccc-2c13	-2%	37%	4%	-9%	40%[57.1 µM]	x
